Screening data from PubChem.
This is a sample that favours compounds with a hit; in the whole collection about 19% have one here.
DT40 TDP1 no CPT: qHTS for Inhibitors of human tyrosyl-DNA phosphodiesterase 1 (TDP1): qHTS in cells in absence of CPT | DT40 Tdp1-/- hTDP1 cells, no CPT, ATP luminescence, 48 h | Potency, µM (top dose mostly 46.2 µM), for the others: top-dose activity change, negative = growth inhibition, usual class: inhibitors | 420,000 tested, 15% active | AID 686978, 2013; further: potency means the concentration at half of the fitted maximal effect; nearly all actives have a fitted effect of over 55% in size
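Growth kinetics read by CellTiter-Glo luminescence after ≥48 hr at 37 °C. Cells: DT40 Tdp1-/- stably carrying human TDP1, 400 per well, compound exposure in the absence of CPT (DMSO vehicle).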
IL-1B inflam inh: blocks inflammasome-driven IL-1 beta release; THP-1 LPS/ATP IL-1B secretion, AlphaLISA, 16 h; stronger effect = lower value; activity change, % at 57.5 µM; 360,000 tested, 4.7% active; AID 743279; in the data active means activity change below about -50%; inconclusive means mostly about -30% to -49%
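Secreted IL-1B measured by AlphaLISA bead assay after 16 h compound exposure of THP-1 cells; compounds (final up to 57.5 uM) added 1 h before LPS (250 ng/mL) and ATP (1.25 mM) stimulation; lower signal means less secretion.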
uPA generation: cell surface uPA generation inhibition; cell surface uPA generation assay, qHTS; Potency, µM (highest dose often 38.3 µM), inactives show at the top dose activity change, negative = inhibition, usual class: inhibitors; 330,000 tested, 0.31% active; active means well fitted inhibition curve with a large enough effect; inconclusive means small, poorly fitted or top-dose-only effect; inactive means no such curve, though single readings can be large or run the other way; tested in mouse RAW 264.7 cells; further: potency means the concentration at half of the fitted maximal effect; nearly all actives have a fitted effect of over 55% in size
DT40 TDP1 CPT: growth inhibition of DT40 Tdp1-/-;hTDP1 cells with camptothecin (screen for TDP1 inhibitors); AID 686979; chicken DT40 Tdp1-/-;hTDP1 cells + 20 nM CPT, ATP luminescence, 48 h; Potency, µM (titrated, usually from 46.2 µM), for inactives: at the top dose activity change, negative = growth inhibition, usual class: inhibitors; 420,000 tested, 12% active; further: potency means the concentration at half of the fitted maximal effect; nearly all actives have a fitted effect of over 55% in size
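Cell growth measured by CellTiter-Glo luminescence after a minimum 48 h, 37 C compound exposure with 20 nM CPT in Tdp1-knockout DT40 cells stably expressing hTDP1, seeded 400/well; qHTS titration format.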
HT1080 IDH1KD tx: kills HT-1080 cells with IDH1 knockdown; HT-1080 IDH1 knockdown viability, ATP luminescence, 48 h; Potency, µM (highest dose often 46.1 µM), inactives show at the highest dose activity, negative = toxicity, most hits filed as cytotoxic; 360,000 tested, 2% active;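 further: potency means the concentration at half of the fitted maximal effect; 0% = DMSO wells and -100% = cell-free medium wells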
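Assay cells: HT-1080 with IDH1 knockdown, 750 per well, RPMI/5% FBS. Exposure: 48 h at 37 °C following 2 h pre-incubation. Read: CellTiter-Glo luminescence; fitted concentration-response, curve class assigned.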
HT1080NT lethal: kills 2HG-producing HT-1080-NT fibrosarcoma cells | HT-1080-NT fibrosarcoma viability, CellTiter-Glo ATP luminescence, 48 h | AID 686970 | Potency, µM (doses to about 46.1 µM), for the others: top-dose activity, negative = less viability, actives largely listed as cytotoxic | 360,000 tested, 1.6% active;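 further: NT is the 2HG producing partner of a matched IDH1 knockdown line; potency means the concentration at half of the fitted maximal effect; 0% = DMSO-treated cells and -100% = media-only wells without cells; nearly all actives have a fitted effect of over 55% in size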
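Toxicity toward the 2HG-producing NT line was scored as %Activity, normalised to DMSO and no-cell wells, from CellTiter-Glo luminescence after 48 hours' treatment.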
Numbers without * were called inactive; ? = inconclusive; . = no result given. Unless noted, the call rests on the fitted dose curve; in most records, active means well fitted curve in the direction sought with a large enough effect; inconclusive means small, poorly fitted or top-dose-only effect, or another doubt; inactive means no such curve, though single readings can be large; an effect the other way counts as inactive or inconclusive. Unless noted, on the % scale 0 is the no-effect control and ±100 the full control effect.

SMILES | DT40 TDP1 no CPT | IL-1B inflam inh | uPA generation | DT40 TDP1 CPT | HT1080 IDH1KD tx | HT1080NT lethal
O=C(NCc1cccnc1)Nc1ccc(Cl)cc1 | -3.5% | -18.2 | 1.3% | 0.5% | 8.6% | 29.3%
Cn1cnc(S(=O)(=O)N2CCCCC2c2cc(C(=O)Nc3ccc(F)c(Cl)c3)no2)c1 (configuration not stated) | ? | -6.6 | . | ? | -19.3% | -12.1%
COc1ccc(CCNC(=O)c2ccc(Cn3c(=O)c4ccccc4n(Cc4ccc(F)cc4Cl)c3=O)cc2)cc1OC | -23.4% | . | . | -12.6% | . | .
COc1ccccc1-c1cc(C(=O)NCCCN2CCOCC2)no1 | -16.5% | -7.4 | 1.3% | -15.0% | 7.6% | 16.1%
CN(C)c1nc(C#N)nc(N2CCOCC2)n1 | ? | -19.0 | -7.7% | ? | -9.4% | -11.6%
Cc1ccc(C(=O)CSc2nnnn2-c2ccccc2)o1 | 0.1% | 0.0 | -12.5% | 12.2% | 6.3% | -2.2%
CCOC(=O)c1ccc(NC(=O)CCc2nnc3ccc(N4CCCC4)nn23)cc1 | ? | 1.9 | 4.1% | 25.9µM* | 0.0% | -5.5%
CCn1c(N2CCN(S(=O)(=O)c3ccccc3)CC2)nc2ccccc21 | 18.4µM* | -9.1 | -0.4% | ? | 1.4% | 8.3%
Fc1cccc(Cc2noc(CN3CCC(c4ccncc4)CC3)n2)c1 | 13µM* | 23.1 | -13.5% | 18.4µM* | -24.4% | -10.8%
Cc1nn2c(C)c(C(=O)NCc3ccc(OC(C)C)cc3)cnc2c1-c1ccc(F)cc1 | -0.4% | . | . | -2.0% | . | .
COc1ccc(NC(=O)CC2C(=O)N(c3ccc(C)cc3)C(=O)N2C2CCCC2)cc1 (configuration not stated) | -29.9% | . | . | ? | . | .
COc1cc(/C=C(\C#N)c2nc3ccccc3[nH]2)c([N+](=O)[O-])cc1OCc1ccccc1 | 18.4µM* | -2.4 | 2.5% | 23.1µM* | -2.1% | -3.3%
C[C@@H](NC(=O)Cn1cnc2c(OCc3ccccc3)ncnc21)c1cccc2ccccc12 | ? | -19.3 | 9.0% | ? | ? | ?
Cc1nc(Nc2ccccc2)sc1C | 18.8% | 2.4 | -3.3% | 3.7% | 6.8% | -28.4%
COc1ccc(C(=O)c2sc3nc(C)cc(-c4cccs4)c3c2N)cc1OC | 23.1µM* | -79.8* | 1.5% | ? | 2.8% | -3.6%
NNC(=S)NC1CCCCC1 | 5.8µM* | 6.1 | . | 6.51µM* | 27.6% | 8.7%
CC(C)c1ccc(CNCCSc2nnnn2C)cc1 | -17.2% | . | . | -7.2% | . | .
O=C(NC1CCCCC1)C(c1ccncc1)N(C(=O)c1csnn1)c1cccc(F)c1 (configuration not stated) | 3.4% | 31.3 | 11.1% | 12.8% | -2.8% | -7.9%
COc1ccccc1N(CC(O)Cn1c(C)nc2ccccc21)S(=O)(=O)c1ccccc1 (configuration not stated) | 29.1µM* | 12.8 | 2.3% | ? | 19.2% | 3.5%
